Assay results from PubChem BioAssay.

Test: modulators of HCV replicon luciferase signal, primary screen, HCV replication inhibitor project, Huh7 cells, luciferase reporter (AID 1109);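 note: huh7 hepatoma cells harbouring a luciferase neomycin HCV replicon reporter; luciferase luminescence as measure of HCV replicon replication; test concentration not given here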
Conditions: 48 h, higher = more signal

SMILES	z-score
CCOC(=O)C[C@H]1[C@H](OC(=O)c2ccccc2-c2ccccc2)[C@@H](NC(=O)c2ccc(-c3ccccc3)cc2)c2cc(OCCCO)ccc2N1C(=O)c1ccc2ccccc2n1	-1.24
C=CCC(OC(C)=O)[C@@H]1[C@@H](N(Cc2ccc(-c3ccccc3)cc2)C(=O)Cc2ccc(F)cc2)c2cc(OCCCO)ccc2N1C(=O)Cc1ccc(OC)cc1 (stereo not given in full)	-0.71
O=C(NCC(F)(F)F)[C@@H]1c2ccccc2C(=O)N(Cc2ccc(OC(F)(F)F)cc2)[C@H]1c1ccc(CO)cc1	-0.971
COC(=O)CCCCCCC(=O)Nc1ccc(NC(=O)CCCC[P+](c2ccccc2)(c2ccccc2)c2ccccc2)cc1	0.319
CCCCCCc1nc(C2CC2)cc2c1[Si](C(C)C)(C(C)C)OC2	-0.622
O=C1O[C@H](c2ccccc2)[C@H](c2ccccc2)N2[C@H]1[C@@H](C(=O)Nc1nc3ccccc3s1)[C@]1(C(=O)Nc3ccccc31)[C@H]2c1ccc(OCCO)cc1	-2.64
C=C(/C(=C/C[C@H](OC(=O)c1ccncc1)c1ccc(CO)o1)c1cc(C(=O)OC)ccc1OC)C(C)C	-0.706
CN(C)C(=O)[C@@]1(CCS(=O)(=O)c2ccccc2)N=C(c2ccc(OCCCO)cc2)O[C@H]1c1ccccc1	-1.76
O=C1OCCC/C=C\[C@H]2OC34C=CCN(CCN5CCOCC5)C(=O)[C@H]3N(CCCCCCO)C(=O)[C@@H]4C12 (stereo not given in full)	0.857
O=C1C2C=CC(C(O)c3ccc(Br)cc3)N(Nc3ccccc3F)C2C(=O)N1c1ccccc1 (stereo not given)	-0.445
CCCCC(=C=CC[C@@H](O)c1ccccc1OCCO)C[C@@H](O)COCc1ccccc1	-1.45
O=C1O[C@@H](c2ccccc2)[C@@H](c2ccccc2)N2[C@@H](c3ccc(O)cc3)[C@]3(C(=O)Nc4ccc(C#CC5=CCCCC5)cc43)[C@@H](C(=O)NC[C@H](O)c3ccccc3)[C@H]12	-1.31
NC(=O)NCC#Cc1ccc2c(c1)[C@]1(C(=O)N2)[C@H](C(=O)NC[C@H](O)c2ccccc2)[C@H]2C(=O)O[C@H](c3ccccc3)[C@H](c3ccccc3)N2[C@@H]1c1ccc(OCCO)cc1	-1.22
CC(C)N1CC=CC23O[C@@H]4C=CCOC(=O)[C@@H]4[C@H]2C(=O)N(CCCO)[C@@H]3C1=O (stereo not given in full)	-0.223
N#Cc1ccc(C(O)C2C=CC3C(=O)N(c4ccccc4)C(=O)C3N2Nc2ccccc2)cc1 (stereo not given)	-0.875
CCCCN1CC=CC23O[C@@H]4/C=C\CCC(C)OC(=O)C4[C@H]2C(=O)N(C(CO)C(C)C)[C@@H]3C1=O (stereo not given in full)	-0.768
C=CCN1Cc2ccccc2[C@H]2OC(c3ccc(OCCCO)cc3)=N[C@@]2(CC=C)C1=O	-1.74
CC(CO)N1C(=O)[C@@H]2[C@H]3C(=O)OCC=C[C@H]3OC23C=CCN(CCN2CCOCC2)C(=O)[C@@H]13 (stereo not given in full)	0.606

SMILES	z-score
CCCCCCc1nc(-c2cc(C)c(OC)c(C)c2)c(C)c2c1[Si](C(C)C)(C(C)C)OC2	0.791
C=C(COC)/C(=C/C[C@H](OC(=O)c1ccncc1)c1ccccc1OCCO)c1cnc2ccccc2c1	-2.29
CO[C@H]1O[C@H](CO)[C@@H](OC(=O)Nc2ccc3c(c2)OCO3)[C@H](OC(=O)c2cc3ccccc3[nH]2)[C@H]1OC(=O)c1cc2ccccc2[nH]1	-1.99
O=C1N(Cc2ccccc2)c2ccccc2[C@@H]2OC(c3ccc(OCCCO)cc3)=N[C@]12Cc1ccccc1	-2.69
CCOC(=O)c1ccc(NC(=O)O[C@H]2[C@H](OC(=O)Nc3ccc4c(c3)OCO4)[C@@H](OC(=O)Nc3ccc4c(c3)OCO4)[C@@H](OC)O[C@@H]2CO)cc1	1.5
C=CCC(OC(C)=O)[C@@H]1[C@@H](N(Cc2cccc3ccccc23)C(=O)Cc2ccc(OC)cc2)c2cc(OCCCO)ccc2N1C(=O)c1ccc2ccccc2n1 (stereo not given in full)	-0.043
COCCCNC(=O)[C@@]1(Cc2ccccc2CN=[N+]=[N-])N=C(c2ccc(OCCCO)cc2)O[C@H]1c1ccccc1	-2.84
COC(=O)[C@@]1(Cc2ccccc2)[C@H]2c3cc(C(=O)N(C)C)n(CCc4ccc(O)c(OC)c4)c3C[C@H]2CN1C(=O)c1ccccc1	-0.261
CN1C(=O)C2C=CC(C(O)COCc3ccccc3)N(N(c3ccccc3)c3ccccc3)C2C1=O (stereo not given)	-1.4
CC(c1ccccc1)C(O)C1C=CC2C(=O)N(c3ccccc3)C(=O)C2N1Nc1ccc([N+](=O)[O-])cc1 (stereo not given)	-0.0504
[N-]=[N+]=NCc1ccccc1[C@H]1OC(c2ccc(OCCCO)cc2)=N[C@@]1(CCS(=O)(=O)c1ccccc1)C(=O)N1CCCCC1	-1.11
[N-]=[N+]=Nc1ccccc1C[C@]1(C(N)=O)N=C(c2ccc(OCCCO)cc2)O[C@H]1c1ccccc1N=[N+]=[N-]	-2.55
COc1cc(CO)cc(I)c1O[C@H]1C=C(C(=O)NCCO)C[C@@H](NCc2ccc(F)cc2)[C@@H]1O	-4.07
CCCC[C@@H]1C[C@H]1[C@@H](NC(=O)c1cccs1)c1ccc(C(F)(F)F)cc1	-0.152
COCCOC(=O)N1C(=O)[C@@]2(c3cc(C#CC4=CCCCC4)ccc31)[C@H](C(N)=O)[C@H]1C(=O)O[C@H](c3ccccc3)[C@H](c3ccccc3)N1[C@@H]2c1ccccc1OCCO	-3.15
O=C1OCCC=C[C@H]2OC34C=CCN(Cn5nnc6ccccc65)C(=O)[C@H]3N(CCCCCCO)C(=O)[C@@H]4C12 (stereo not given in full)	0.333
Cc1ccc(S[C@]2(C(=O)O)CC(=O)N(Cc3cc(C(F)(F)F)cc(C(F)(F)F)c3)[C@@H]2c2ccc(CO)cc2)cc1	-0.0295
